Data published in PubChem BioAssay AID488890 (Southern Research Specialized Biocontainment Screening …, 2010).
The whole screen tested about 320,000 compounds, of which about 1,300 (0.41%) were called active. Inconclusive results (about 3%) are left out. The rule behind the calls is not given here. Not all results are given here. Potency and affinity values are given separately.

experiment: growth inhibition of non-replicating M. tuberculosis (AID 488890); settings: Mycobacterium tuberculosis non-replicating, at 25 µM, stronger effect = higher value;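 note: plate controls were DMSO cells for no effect and high antibiotic wells for full effect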

| SMILES | inhibition [%] |
| --- | --- |
| COc1ccc(OCCNc2cc(N3CCCCC3)ccc2[N+](=O)[O-])cc1 | 72.4 |
| Cc1ccsc1C(=O)C1CCCN(Cc2sc(N(C)C)nc2Cl)C1 (stereo not given) | -9.22 |
| CC1CC(c2ccccc2)n2nc(NC(=O)c3ccco3)nc2N1 (stereo not given) | 3.85 |
| CC1CCCC(NC(=O)CCCn2ncn3c(cc4occc43)c2=O)C1C (stereo not given) | -13.3 |
| CC1Cc2ccccc2N1C(=O)c1ccc(N2CCCCC2)c([N+](=O)[O-])c1 (stereo not given) | 20.8 |
| Cc1ccc2sc3ccc(NC(=O)c4ccccc4Cl)cc3c(=O)c2c1 | -1.36 |
| Cc1ccc(C(=O)N[C@H](C(=O)NC2CCCCCCC2)C(C)C)cc1 | -6.5 |
| Cc1ccc(C(=O)N[C@H](C(=O)NC2CCCCC2)C(C)C)cc1 | 15.5 |
| CN(C)c1cc[n+](CC(=O)N2c3ccccc3Sc3ccccc32)cc1 | 6.94 |
| CC1(c2cc(C(F)(F)F)n3nc(C(=O)O)cc3n2)CC1 | -1.85 |
| Fc1ccc(Oc2cnc3ccccc3n2)cc1 | 75.1 |
| CCS(=O)(=O)c1nc2ccccc2n1Cc1ccccc1Cl | 17.3 |
| Cc1nc2ccccc2n1Cc1ccc(Cl)cc1 | 16.2 |
| CCC(=O)Nc1nc2ccccc2n1CCN(C)C | 28.6 |
| CCC(=O)Nc1nc2ccccc2n1CCN(CC)CC | 12.6 |
| CCn1c(NCc2ccccc2Cl)nc2ccccc21 | 26.2 |
| CCC(=O)Nc1nc2ccccc2n1CCN1CCOCC1 | 2.63 |
| Cc1ccc(CNC(=O)c2nnn(-c3cccc(C)c3)c2N)cc1 | 27.4 |
| O=c1c2ccccc2nnn1COc1ccc(F)cc1Cl | 33 |
| N#CC(C#N)=C1NC2(CCCCC2)Cc2ccccc21 | -7.74 |
| CN(CC(=O)Nc1cccc(F)c1)C(=O)c1ccc(C2SCCS2)cc1 | 16 |
| COc1ccc(NC(=O)c2cnc(SCC(=O)NCCc3ccccc3)n(C)c2=O)cc1 | -6.78 |
| COc1ccccc1C(=O)N(CCC1CCCN1C)c1nc2ccccc2s1 (stereo not given) | 12.9 |
| CCCCn1c(N)c(N(CCOC)C(=O)c2sc3cc(F)ccc3c2Cl)c(=O)[nH]c1=O | -5.03 |
| NS(=O)(=O)c1ccc(NC(=O)COC(=O)COc2ccc3ccccc3c2)cc1 | 34.3 |
| O=C(CSc1n[nH]c(=O)n1Cc1ccco1)Nc1ccccc1 | -4.65 |
| CCN1C(=O)C(CC(=O)Nc2ccc(Br)cc2)N(CCCc2ccccc2)C1=S (stereo not given) | 41.5 |
| Cc1ccc(NC(=O)O/N=C/c2ccc(F)cc2)cc1 | 4.77 |

| SMILES | inhibition [%] |
| --- | --- |
| O=C(Nc1ccccc1)ON=C1CCCC1 | 69.3 |
| O=C(COc1cc2oc(=O)c3c(c2cc1Cl)CCC3)Nc1cccnc1 | 5.55 |
| COc1ccc(-c2cc(C(F)(F)F)nc(S(=O)(=O)CCC(=O)N3CCOCC3)n2)cc1 | 79 |
| COc1ccc(-c2cc(C(F)(F)F)nc(N)n2)cc1 | 6.01 |
| Cc1ccc(-c2cc(C(F)F)nc(N3CCOCC3)n2)cc1 | 17.6 |
| Cc1ccc(-c2cc(C(F)F)nc(N3CCC(C)CC3)n2)cc1 | 8.45 |
| Cc1cc(NC(=O)CCS(=O)(=O)c2nc(-c3ccccc3)cc(C(F)(F)F)n2)no1 | 41.1 |
| CCOC(=O)CCSc1nc(-c2ccccc2)cc(C(F)(F)F)n1 | 8.6 |
| COc1ccccc1-c1cc(C(F)(F)F)nc(S(=O)(=O)CCCC(=O)O)n1 | 44.3 |
| CCOC(=O)CSc1nc(-c2ccccc2)cc(C(F)(F)F)n1 | 69.6 |
| O=C1OC[C@H]2CCCN2C(=O)[C@@H](CC(=O)N(CCO)Cc2ccccc2)C/C=C\C[C@H]1Cc1ccc(F)cc1 | 47.4 |
| O=C1NNC(c2ccccc2)=N/C1=C\c1ccccc1 | -6.71 |
| CSc1ccccc1C(=O)NCCCOC(C)C | -17.5 |
| O=C(O)/C=C/C(=O)NCCCc1ccccc1 | 18.7 |
| CC1=C(C(=O)OCCOC(C)C)C(c2cc3c(cc2Br)OCO3)C2=C(CCCC2=O)N1 (stereo not given) | 12.9 |
| COc1cc(CC(CC(=O)O)CC(C)OCc2ccccc2)cc(OC)c1 (stereo not given) | 24.2 |
| O=C(COc1ccccc1Cl)NNC(=O)c1ccc2c(=O)n3c(nc2c1)CCC3 | -23 |
| COc1ccc(CN(C)C(=O)c2ccc3c(=O)n4c(nc3c2)CCC4)cc1 | -3.83 |
| CC(OC(=O)c1ccc2c(=O)n3c(nc2c1)CCC3)C(N)=O (stereo not given) | -8.53 |
| O=C(c1ccc2c(=O)n3c(nc2c1)CCCCC3)N1CCN(c2ccc([N+](=O)[O-])cc2)CC1 | 25.7 |
| CN(Cc1cccc(F)c1)C(=O)c1ccc2c(=O)n3c(nc2c1)CCC3 | -4.16 |
| COc1ccc(COC(=O)c2ccc3c(=O)n4c(nc3c2)CCC4)cc1F | -0.76 |
| O=C(NNC(=O)c1ccccc1Cl)c1ccc2c(=O)n3c(nc2c1)CCC3 | 1.89 |
| O=C(Nc1ccc2nc3n(c(=O)c2c1)CCCC3)c1cccc([N+](=O)[O-])c1 | -20.7 |
| CC1CCCCN1S(=O)(=O)c1ccc(S(=O)(=O)N2CCCC2)cc1 (stereo not given) | 4.73 |
| CCOc1ccc(CCNS(=O)(=O)c2cc3c(cc2C)NC(=O)CO3)cc1OCC | 16.2 |
| O=C(Cc1cccc2ccccc12)Nc1ccccc1Br | 12.5 |
